The target of test [1] is Leukocyte tyrosine kinase receptor (Homo sapiens) (UniProt P29376). The conditions noted are these: at 1 µM.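 Also: each value is the mean inhibition of LTK.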
Test [2] deals with Tyrosine-protein kinase Lyn (Homo sapiens) (UniProt P07948). The conditions noted are these: at 0.1 µM.
For test [3] the target is unchanged. The conditions noted are these: at 1 µM.
Test [4] has the same target. As to conditions: at 0.1 µM. The source holds these as a separate data set.
The target is the same in test [5]. The conditions noted are these: at 1 µM. This is another data set of the same source.
In test [6] the target is T1, Tyrosine-protein kinase Mer (Homo sapiens) (UniProt Q12866).
T1 sequence (whole entry): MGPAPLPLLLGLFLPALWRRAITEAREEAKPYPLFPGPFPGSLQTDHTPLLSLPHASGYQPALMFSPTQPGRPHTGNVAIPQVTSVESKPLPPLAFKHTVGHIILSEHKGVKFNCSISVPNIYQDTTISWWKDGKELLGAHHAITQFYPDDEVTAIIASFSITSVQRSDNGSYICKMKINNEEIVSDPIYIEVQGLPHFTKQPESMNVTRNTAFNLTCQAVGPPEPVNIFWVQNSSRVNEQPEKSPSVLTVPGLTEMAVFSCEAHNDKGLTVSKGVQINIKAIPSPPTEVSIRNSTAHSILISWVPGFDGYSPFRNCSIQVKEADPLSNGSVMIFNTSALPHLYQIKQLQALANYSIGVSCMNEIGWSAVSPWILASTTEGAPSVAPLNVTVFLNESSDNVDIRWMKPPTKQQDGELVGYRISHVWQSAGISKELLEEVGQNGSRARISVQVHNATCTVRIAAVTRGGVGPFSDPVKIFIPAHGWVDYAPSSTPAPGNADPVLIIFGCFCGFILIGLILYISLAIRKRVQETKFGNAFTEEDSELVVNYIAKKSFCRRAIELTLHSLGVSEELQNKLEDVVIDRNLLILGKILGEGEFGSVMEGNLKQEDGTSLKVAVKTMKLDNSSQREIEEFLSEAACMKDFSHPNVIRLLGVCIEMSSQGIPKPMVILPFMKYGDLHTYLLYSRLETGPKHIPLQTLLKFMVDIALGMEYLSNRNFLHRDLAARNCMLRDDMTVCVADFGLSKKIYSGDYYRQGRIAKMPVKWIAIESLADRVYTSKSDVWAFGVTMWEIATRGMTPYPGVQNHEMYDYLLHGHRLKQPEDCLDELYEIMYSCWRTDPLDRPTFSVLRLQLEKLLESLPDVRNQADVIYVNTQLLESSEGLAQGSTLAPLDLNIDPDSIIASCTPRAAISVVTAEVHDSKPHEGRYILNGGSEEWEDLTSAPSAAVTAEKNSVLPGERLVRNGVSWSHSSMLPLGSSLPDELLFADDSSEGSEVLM
As to conditions: at 0.1 µM.

Test [7] has as its target T1, Tyrosine-protein kinase Mer (Homo sapiens). As to conditions: at 1 µM.
Test [8] concerns the target Hepatocyte growth factor receptor (Homo sapiens) (UniProt P08581). The conditions noted are these: at 0.1 µM.
Test [9] shares this target. As to conditions: at 1 µM.
For test [10], the target named is T2, Muscle, skeletal receptor tyrosine-protein kinase (Homo sapiens) (UniProt O15146).
T2 sequence (whole entry): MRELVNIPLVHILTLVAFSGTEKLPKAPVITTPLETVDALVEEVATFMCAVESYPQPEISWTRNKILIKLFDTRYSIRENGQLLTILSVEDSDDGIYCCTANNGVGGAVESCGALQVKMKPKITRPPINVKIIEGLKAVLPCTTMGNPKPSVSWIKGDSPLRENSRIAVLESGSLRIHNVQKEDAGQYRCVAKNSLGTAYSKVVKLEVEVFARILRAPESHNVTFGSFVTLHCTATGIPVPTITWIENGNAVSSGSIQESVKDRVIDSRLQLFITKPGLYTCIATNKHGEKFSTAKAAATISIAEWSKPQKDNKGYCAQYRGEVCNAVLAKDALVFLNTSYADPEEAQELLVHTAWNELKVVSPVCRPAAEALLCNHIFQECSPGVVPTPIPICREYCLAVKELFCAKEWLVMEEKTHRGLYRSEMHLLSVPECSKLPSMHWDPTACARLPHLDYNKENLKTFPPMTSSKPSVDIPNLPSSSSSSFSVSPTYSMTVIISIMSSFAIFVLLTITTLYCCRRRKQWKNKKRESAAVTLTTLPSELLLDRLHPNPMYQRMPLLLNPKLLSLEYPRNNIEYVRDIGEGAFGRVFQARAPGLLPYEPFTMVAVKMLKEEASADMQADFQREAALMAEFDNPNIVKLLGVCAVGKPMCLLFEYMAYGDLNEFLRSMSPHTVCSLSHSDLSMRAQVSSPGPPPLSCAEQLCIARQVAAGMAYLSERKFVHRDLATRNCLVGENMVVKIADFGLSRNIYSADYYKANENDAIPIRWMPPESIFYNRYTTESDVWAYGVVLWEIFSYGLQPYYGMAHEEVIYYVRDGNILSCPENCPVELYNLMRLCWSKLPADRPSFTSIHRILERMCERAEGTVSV
The conditions noted are these: at 0.1 µM.

In test [11] the target is T2, Muscle, skeletal receptor tyrosine-protein kinase (Homo sapiens). As to conditions: at 1 µM.
The target in test [12] is Platelet-derived growth factor receptor alpha (Homo sapiens) (UniProt P16234). As to conditions: at 0.1 µM.
Test [13] shares this target. The conditions noted are these: at 1 µM.
In test [14] the test system is Platelet-derived growth factor receptor alpha (Homo sapiens), P16234 [D842V]. As to conditions: at 0.1 µM.
For test [15] the test system is unchanged. As to conditions: at 1 µM.
Test [16] has as its system Platelet-derived growth factor receptor alpha (Homo sapiens), P16234 [T674I]. The conditions noted are these: at 0.1 µM.
Test [17] has the same test system. As to conditions: at 1 µM.
The test system of test [18] is Platelet-derived growth factor receptor alpha (Homo sapiens), P16234 [V561D]. The conditions noted are these: at 0.1 µM.
Test [19] shares this test system. The conditions noted are these: at 1 µM.
For test [20], the target named is Platelet-derived growth factor receptor beta (Homo sapiens) (UniProt P09619). As to conditions: at 0.1 µM.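 Also: reported value is the mean percent inhibition of the kinase.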

Platelet-derived growth factor receptor alpha (Homo sapiens), P16234 [D842V], sequence (P16234 whole entry D842V): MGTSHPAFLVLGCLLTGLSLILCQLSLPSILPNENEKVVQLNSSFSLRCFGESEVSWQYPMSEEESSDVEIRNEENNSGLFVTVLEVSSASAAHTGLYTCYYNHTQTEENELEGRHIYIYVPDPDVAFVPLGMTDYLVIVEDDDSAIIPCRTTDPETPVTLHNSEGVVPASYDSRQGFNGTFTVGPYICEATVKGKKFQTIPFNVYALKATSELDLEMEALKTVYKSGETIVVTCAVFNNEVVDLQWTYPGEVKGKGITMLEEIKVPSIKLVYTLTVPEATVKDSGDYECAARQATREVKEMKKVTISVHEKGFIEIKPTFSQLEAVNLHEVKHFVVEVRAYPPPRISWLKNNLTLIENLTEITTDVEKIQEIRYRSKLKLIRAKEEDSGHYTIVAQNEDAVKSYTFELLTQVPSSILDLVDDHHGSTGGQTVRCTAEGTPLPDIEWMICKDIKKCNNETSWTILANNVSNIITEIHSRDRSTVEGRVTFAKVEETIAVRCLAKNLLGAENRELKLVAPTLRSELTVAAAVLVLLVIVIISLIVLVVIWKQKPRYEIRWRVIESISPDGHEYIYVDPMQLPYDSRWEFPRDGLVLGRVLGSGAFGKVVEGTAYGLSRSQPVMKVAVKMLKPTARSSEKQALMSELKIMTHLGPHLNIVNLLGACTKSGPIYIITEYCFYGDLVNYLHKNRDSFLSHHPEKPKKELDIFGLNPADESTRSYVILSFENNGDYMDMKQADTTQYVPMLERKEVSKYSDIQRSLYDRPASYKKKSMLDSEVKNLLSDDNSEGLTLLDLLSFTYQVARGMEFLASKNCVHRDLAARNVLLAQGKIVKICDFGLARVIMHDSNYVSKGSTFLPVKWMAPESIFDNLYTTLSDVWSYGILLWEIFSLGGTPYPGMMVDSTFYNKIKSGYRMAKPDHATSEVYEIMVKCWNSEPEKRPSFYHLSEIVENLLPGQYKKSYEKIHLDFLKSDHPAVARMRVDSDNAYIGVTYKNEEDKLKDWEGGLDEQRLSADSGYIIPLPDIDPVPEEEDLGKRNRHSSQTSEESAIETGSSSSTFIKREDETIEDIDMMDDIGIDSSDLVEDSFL
Platelet-derived growth factor receptor alpha (Homo sapiens), sequence (P16234 whole entry): as the sequence (P16234 whole entry D842V) above, with V842D counted along it
Platelet-derived growth factor receptor alpha (Homo sapiens), P16234 [V561D], sequence (P16234 whole entry V561D): as the sequence (P16234 whole entry D842V) above, with V561D, V842D counted along it
Tyrosine-protein kinase Lyn (Homo sapiens), sequence (P07948 2-512 limits assumed): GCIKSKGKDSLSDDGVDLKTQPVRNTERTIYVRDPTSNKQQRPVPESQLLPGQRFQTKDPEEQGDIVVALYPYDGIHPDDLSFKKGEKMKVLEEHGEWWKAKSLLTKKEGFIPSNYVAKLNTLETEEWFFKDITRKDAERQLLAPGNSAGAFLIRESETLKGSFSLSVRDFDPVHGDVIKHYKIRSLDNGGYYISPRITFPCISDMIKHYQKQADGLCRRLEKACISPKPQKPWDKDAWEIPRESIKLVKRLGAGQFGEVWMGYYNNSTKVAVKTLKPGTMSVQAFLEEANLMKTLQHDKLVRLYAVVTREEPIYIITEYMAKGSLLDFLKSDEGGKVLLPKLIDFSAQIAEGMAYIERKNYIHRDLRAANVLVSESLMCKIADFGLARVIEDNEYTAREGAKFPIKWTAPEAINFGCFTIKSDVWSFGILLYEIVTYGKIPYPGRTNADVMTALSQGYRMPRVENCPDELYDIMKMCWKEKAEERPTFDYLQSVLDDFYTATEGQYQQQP
Platelet-derived growth factor receptor alpha (Homo sapiens), P16234 [T674I], sequence (P16234 whole entry T674I): as the sequence (P16234 whole entry D842V) above, with T674I, V842D counted along it

As a reminder, the inhibition is the change of the read-out against control, counted positive when it falls. Regarding `CC1=C(C(=O)Nc2ccc3[nH]ncc3c2)C(c2ccc(F)cc2)N=C(c2ccc(C(F)(F)F)nc2)N1` (stereo not given), the inhibition in [1] is 3.48%; in test [2], 2.25%; in test [3] it was 5.17%; in test [4] it was 0.9%; in test [5] it was 3.68%; in test [6] it was 1.51%. For the same molecule, the inhibition stood at 2.57% in [7]; 3.67% in test [8]; 2.53% in test [9]; 2.32% in [10]; 5.28% in [11]; 6.34% in test [12]. The inhibition in [13] stood at 8.66%; in test [14], 2.97%; in test [15] it was 3.35%; in test [16], 3.34%; in test [17], 4.17%; in test [18] it was 3.03%. Moreover, the inhibition is 3.17% in [19] and 1.04% in [20].
Turning to `COc1ccccc1-c1cc(/C=C2\C(=O)Nc3ncc(Br)cc32)cc(Br)c1O`, the inhibition in test [1] was determined as 5.69%; in test [2] it was 6%; in test [3] it was 14.4%; in [4], 4.58%; in test [5], 9.46%; in test [6], 3.28%. Also, the inhibition in test [7] is 7.77%; in [8] it was 1.57%; in [9], 4.03%; in test [10], 1.98%; in test [11] it was 5.9%; in test [12], 11.6%. Also, the inhibition came to 16.9% in [13]; 2.43% in [14]; 5.41% in test [15]; 8.02% in test [16]; 8.24% in test [17]; 2.82% in test [18]. Further, the inhibition in [19] was 15.2%; in test [20], 6.48%.
Turning to `COc1ccc2ncn(-c3cc(O[C@H](C)c4ccccc4C(F)(F)F)c(C(N)=O)s3)c2c1`, the inhibition in test [1] is 1.97%; in [2], 0.92%; in [3], 1.75%; in [4], -0.04%; in test [5], 1.72%; in test [6], -0.24%. The inhibition is 2.59% in [7]; -3.32% in [8]; 0.66% in test [9]; 3.55% in [10]; 22.4% in [11]; 8.31% in test [12]. The inhibition in test [13] came to 35.4%; in [14] it was 4.46%; in test [15], 24.9%; in test [16] it was 0.36%; in test [17], 9.23%; in test [18], 5.47%. Moreover, the inhibition in [19] was found to be 26.1%; in test [20] it was 6.65%.
For `CN1CCC(n2cnc(-c3ccc(F)cc3)c2-c2ccnc(NCCO)n2)CC1`, the inhibition was 5.36% in [1]; 5.64% in test [2]; 7.19% in test [3]; 3.08% in test [4]; 5.79% in test [5]; 2.22% in [6]. Moreover, the inhibition in test [7] came out at 7.18%; in [8] it was 0.32%; in test [9], 10.6%; in test [10] it was 3.32%; in [11], 3.41%; in test [12], 13.6%. For the same molecule, the inhibition worked out at 14.4% in test [13]; 5.63% in test [14]; 8.15% in test [15]; 7.46% in test [16]; 9.01% in test [17]; 7.95% in test [18]. For the same molecule, the inhibition was found to be 3.97% in test [19] and 8.62% in [20].
On to `Fc1cccc(COc2ccc(Nc3ncncc3C#Cc3ccccc3)cc2Cl)c1`, for which the inhibition in test [1] was 4.63%; in [2], 6.26%; in [3], 7.71%; in test [4], 2.8%; in test [5], 7.49%; in test [6] it was 0.06%. Further, the inhibition in test [7] amounted to 2.67%; in [8] it was 8.24%; in test [9] it was 5.53%; in test [10] it was 3.76%; in test [11], 3.28%; in [12], 13%. The inhibition came out at 12.4% in test [13]; 5.22% in [14]; 4.74% in test [15]; 8.12% in test [16]; 9.74% in test [17]; 8.16% in [18]. The inhibition is 5.45% in test [19] and 6.95% in [20].
Turning to `c1cnn2ncc(-c3ccnc(NCCCN4CCOCC4)n3)c2c1`, the inhibition in test [1] was 2.33%; in test [2] it was 5.49%; in [3] it was 3.64%; in [4], 2.77%; in test [5], 0.53%; in test [6], 3.19%. For the same molecule, the inhibition in test [7] was -0.16%; in test [8], -0.1%; in test [9] it was 0.15%; in [10], 2.04%; in test [11] it was 0.6%; in [12], 5.5%. Moreover, the inhibition in [13] was 6.66%; in test [14] it was 0.88%; in test [15] it was 3.59%; in test [16], 3.47%; in [17] it was 5.82%; in test [18], 3.16%. Moreover, the inhibition in test [19] amounted to 2.82%; in [20], 0.52%.
`CCCNc1cccc(-n2ncc3c(N/N=C/c4ccncc4)ncnc32)c1`: the inhibition in test [1] came out at 4.23%; in test [2], 18%; in test [3] it was 69.6%; in [4] it was 15.4%; in test [5], 64.8%; in [6], 6.21%. In addition, the inhibition in test [7] is 25.6%; in [8], 12.6%; in test [9], 49%; in [10] it was 8.51%; in [11], 49.9%; in test [12] it was 29.4%. Also, the inhibition was found to be 78.4% in test [13]; 16.3% in [14]; 71% in test [15]; 11.7% in test [16]; 38.2% in test [17]; 15.3% in test [18]. Also, the inhibition in test [19] came out at 68.4%; in test [20] it was 27.1%.

The values are drawn from ChEMBL document CHEMBL1961873, “Compounds: GSK PKIS; Assays: Nanosyn kinase panel” (2012).
